{
  "source": "PubChem BioAssay (EPA / NIEHS)",
  "note": "Inconclusive results are not listed. Active and inactive are the calls of the source. How the source made its calls: active means hit-call score of the fitted dose curve at least 0.9, where 1 is the maximum; inconclusive means response in the unintended direction; inactive means score below 0.9.",
  "data": [
    {"read-out": "Cytochrome P450 2B6 (Homo sapiens) (UniProt P20813)", "assay": "CLD_CYP2B6_6hr: CellzDirect (CLD) Gene Expression Assay for xenobiotic metabolism (CYP2B6) at 6 hours (AID 2283677);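 further: actives raise CYP2B6 transcript above DMSO baseline so AC50 marks an inducer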", "procedure": "CLD_6hr is a cell-based, multiplexed-readout assay that uses hepatocyte, a human liver primary cell, with measurements taken at 6 hours after chemical dosing in a 96-well plate.CLD_CYP2B6_6hr is one of 16 assay component(s) measured or calculated from the CLD_6hr assay. It is designed to make measurements of mRNA induction, a form of inducible reporter, as detected with chemiluminescence signals by Quantitative Nuclease Protection Assay (qNPA) technology.Data from the assay component CLD_CYP2B6_6hr was analyzed at the endpoint, CLD_CYP2B6_6hr, in the positive analysis fitting direction relative to DMSO as the negative control and baseline of activity. Using a type of inducible reporter, gain-of-signal activity can be used to understand changes in the reporter gene as they relate to the gene CYP2B6. Furthermore, this assay endpoint can be referred to as a primary readout. To generalize the intended target to other relatable targets, this assay endpoint is annotated to the cyp intended target family, where subfamily is xenobiotic metabolism.\nHuman hepatocyte cultures were treated daily for two consecutive days with fresh dosing solutions containing appropriate concentrations of the 320 ToxCast chemicals (chemical identities were blinded to CellzDirect and other ToxCast collaborators), vehicle control (0.2% DMSO), and positive control inducers as summarized in Table 1. Due to the large number of treatment groups and chemicals examined, the ToxCast chemicals were divided into two groups (spanning two independent cultures of hepatocytes from separate donor preparations (Hu778: ToxCast plates 1 and 2; Hu776: ToxCast plates 3 and 4). Each preparation of human hepatocyte cultures was treated with respective vehicle control, medium only control, set of six positive controls/reference chemicals for the five hepatic receptor pathways, and a subset of eight of the ToxCast chemicals (indoxacarb, pyrithiobac-sodium, norflurazon, cyhalofop-butyl, methomyl, thiram, acetochlor, and propiconazole). These replicate data, coupled with internal replicates designed within the blinded ToxCast chemical library, provided additional data to evaluate interindividual differences between hepatocyte preparations and their potential impact on chemical profiles.Cell morphology and integrity were evaluated using phase-contrast microscopy as an indicator of hepatocyte cell health (Tyson & Green, 1987). Cultures for each treatment group (i.e., media, vehicle [0.2% DMSO], positive control inducers [multiple concentrations], and the ToxCast chemicals [multiple concentrations]) were observed and cell morphology was assessed relative to vehicle control cultures at each harvest time point (0, 6, 24, or 48 h). […] Images were evaluated at the conclusion of the study to assess changes in cell integrity and account for the effects of chemical exposure on uncharacteristic changes in concentration-dependent gene expression profiles. The results from these determinations of apparent cytotoxicity were annotated (yes/no) alongside the corresponding qNPA data for reference.At the conclusion of each treatment period, hepatocyte cultures (96-well) were washed with 1 volume of HBSS, lysed by addition of 25 ul ArrayPlate lysis buffer (HTG, Tucson, AZ), and 70 ul/well of Denaturation Oil, denatured by incubation at 95C for 10 min, and frozen at approximately -70C until analysis by nuclease protection assay (qNPA) (Roberts et al., 2007). For qNPA analysis, cell lysates were thawed at 50C for approximately 30 min, qNPA probes were added, and samples were incubated at 95C for 10 min to begin the detection process by denaturing the target RNA, dissociating the duplexes and secondary structure hybridization. At the conclusion of the hybridization period, S1 nuclease reagent was added to each sample to digest all nonprotected nucleotides at 50C for 60-90 min. […]", "values": [
      {"smiles": "Cc1nc(N(C)C)nc(OC(=O)N(C)C)c1C", "AC50": "3.94 µM (active)"},
      {"smiles": "N#CN=C1SCCN1Cc1ccc(Cl)nc1", "outcome": "inactive"},
      {"smiles": "Nc1c(Cl)c(F)nc(OCC(=O)O)c1Cl", "outcome": "inactive"},
      {"smiles": "COP(=O)(OC)O/C(C)=C/C(=O)N(C)C", "outcome": "inactive"},
      {"smiles": "CC(C)Nc1nc(Cl)nc(NC(C)C)n1", "AC50": "2.47 µM (active)"},
      {"smiles": "CCOP(=S)(OCC)Oc1nc(Cl)n(C(C)C)n1", "AC50": "0.511 µM (active)"},
      {"smiles": "COC(=O)N(C(=O)N1CO[C@@]2(C(=O)OC)Cc3cc(Cl)ccc3C2=N1)c1ccc(OC(F)(F)F)cc1", "AC50": "2.09 µM (active)"},
      {"smiles": "OC(c1ccc(Cl)cc1)(c1ccc(Cl)cc1)C(Cl)(Cl)Cl", "AC50": "3.96 µM (active)"},
      {"smiles": "N#Cc1c(Cl)cccc1Cl", "AC50": "4.85 µM (active)"},
      {"smiles": "Cc1cnc(C2=NC(C)(C(C)C)C(=O)N2)c(C(=O)O)c1", "note": "(stereo not given)", "outcome": "inactive"},
      {"smiles": "CC1(C)CON(Cc2ccccc2Cl)C1=O", "AC50": "3.31 µM (active)"},
      {"smiles": "CNC(=O)N(C)c1nnc(C(C)(C)C)s1", "outcome": "inactive"},
      {"smiles": "COc1cc(Cl)c(OC)cc1Cl", "AC50": "0.618 µM (active)"},
      {"smiles": "CC(C)NC(=O)N1CC(=O)N(c2cc(Cl)cc(Cl)c2)C1=O", "AC50": "20 µM (active)"},
      {"smiles": "Cc1cc(C)nc(Nc2ccccc2)n1", "AC50": "0.994 µM (active)"},
      {"smiles": "Nc1cnn(-c2ccccc2)c(=O)c1Cl", "outcome": "inactive"},
      {"smiles": "CN=C=S", "AC50": "4.85 µM (active)"},
      {"smiles": "COc1ccc(-c2ccccc2)cc1NNC(=O)OC(C)C", "AC50": "6.49 µM (active)"},
      {"smiles": "Clc1nc(Cl)nc(Nc2ccccc2Cl)n1", "outcome": "inactive"},
      {"smiles": "COP(=S)(OC)Oc1ccc([N+](=O)[O-])c(C)c1", "AC50": "1.46 µM (active)"},
      {"smiles": "CCCCC(O)(Cn1cncn1)c1ccc(Cl)cc1Cl", "note": "(stereo not given)", "AC50": "2.08 µM (active)"},
      {"smiles": "CC1(C)CCC(=Cc2ccc(Cl)cc2)C1(O)Cn1cncn1", "note": "(stereo not given)", "AC50": "1.97 µM (active)"},
      {"smiles": "C=C(C)CN(CC)c1c([N+](=O)[O-])cc(C(F)(F)F)cc1[N+](=O)[O-]", "outcome": "inactive"},
      {"smiles": "CC(C)C1(C)N=C(c2ncccc2C(=O)O)NC1=O", "note": "(stereo not given)", "AC50": "0.00054 µM (active)"},
      {"smiles": "CCOc1nc(F)cc2nc(S(=O)(=O)Nc3c(Cl)cccc3Cl)nn12", "AC50": "14.4 µM (active)"},
      {"smiles": "CNC(=O)Oc1cccc2ccccc12", "AC50": "6.15 µM (active)"},
      {"smiles": "CCSC(=O)N1CCCCCC1", "AC50": "2.28 µM (active)"},
      {"smiles": "CCC(C)n1c(=O)[nH]c(C)c(Br)c1=O", "note": "(stereo not given)", "AC50": "3.08 µM (active)"},
      {"smiles": "O=C(Nc1ccccc1-c1ccc(Cl)cc1)c1cccnc1Cl", "AC50": "0.504 µM (active)"},
      {"smiles": "CC1(C)C(C(=O)OC(C#N)c2cccc(Oc3ccccc3)c2)C1(C)C", "note": "(stereo not given)", "AC50": "4.01 µM (active)"},
      {"smiles": "N#Cc1c[nH]cc1-c1cccc2c1OC(F)(F)O2", "AC50": "5.4 µM (active)"},
      {"smiles": "CCNP(=S)(OC)O/C(C)=C/C(=O)OC(C)C", "note": "(stereo not given)", "AC50": "0.84 µM (active)"},
      {"smiles": "COC(=O)NC(=S)Nc1ccccc1NC(=S)NC(=O)OC", "AC50": "4.73 µM (active)"},
      {"smiles": "CCCC(=NOCC)C1=C(O)CC(CC(C)SCC)CC1=O", "note": "(stereo not given)", "outcome": "inactive"},
      {"smiles": "O=c1n(Cl)c(=O)n(Cl)c(=O)n1Cl", "outcome": "inactive"},
      {"smiles": "Cc1ccc(N=CN(C)C=Nc2ccc(C)cc2C)c(C)c1", "outcome": "inactive"},
      {"smiles": "CC(C)Oc1cccc(NC(=O)c2ccccc2C(F)(F)F)c1", "AC50": "3.68 µM (active)"},
      {"smiles": "CCOP(=O)(OCC)Oc1nc(Cl)c(Cl)cc1Cl", "AC50": "7.26 µM (active)"},
      {"smiles": "C=CCOC(=O)C(C)(C)OC(=O)c1cc(-n2c(=O)cc(C(F)(F)F)n(C)c2=O)ccc1Cl", "AC50": "0.32 µM (active)"},
      {"smiles": "COCC(C)N(C(=O)CCl)c1c(C)csc1C", "note": "(stereo not given)", "AC50": "6.94 µM (active)"}
    ]}
  ]
}
